# PubChem BioAssay AID2284136 (EPA ToxCast)
# The source made the active and inactive calls. Rule for the calls: active = hit-call score of the fitted dose curve at least 0.9, where 1 is the maximum; inactive = score below 0.9.
# Target: Tyrosine-protein phosphatase non-receptor type 11 (Homo sapiens) (UniProt Q06124)
# Test: ERF_FR_ENZ_hPTPN11: Eurofins (ERF) Enzymatic Assay for human Phosphatase Receptor (PTPN11/SHP2)
# Procedure: ERF_FR_ENZ_hPTPN11 is a biochemical, single-readout assay that uses extracted gene-proteins in a cell-free assay. Measurements were taken 0.5 hour after chemical dosing in a 96-well plate. See SHP2 Human Phosphatase Enzymatic Assay, PhosphataseProfiler.ERF_FR_ENZ_hPTPN11 is an assay component calculated from the ERF_FR_ENZ_hPTPN11 assay. It is designed to measure enzyme activity using a type of enzyme reporter as detected by fluorescence intensity with spectrophotometry technology.Data from the assay component ERF_FR_ENZ_hPTPN11 was analyzed at the assay endpoint, ERF_FR_ENZ_hPTPN11, in the positive analysis fitting direction relative to DMSO as the negative control and baseline of activity. Using a type of enzyme reporter, loss-of-signal activity can be used to understand changes in enzymatic activity as they relate to gene PTPN11. To generalize the intended target to other relatable targets, this assay endpoint is annotated to the phosphatase intended target family, where the subfamily is protein tyrosine phosphatase.
# Human recombinant phosphatase PTPN11 (SHP-2) expressed in E. coli is used. Test compound and/or vehicle is preincubated with 45 ng/ml enzymeo for 15 minutes at 37 C in modified HEPES buffer pH 7.2. The reaction is initiated by addition of 100 uM DiFMUP for 60 minutes. Determination of the amount of DiFMU formed is read spectrofluorimetrically at 358 nm/450 nm. […]
# Tyrosine-protein phosphatase non-receptor type 11 (Homo sapiens), sequence (Q06124 whole entry, looked up): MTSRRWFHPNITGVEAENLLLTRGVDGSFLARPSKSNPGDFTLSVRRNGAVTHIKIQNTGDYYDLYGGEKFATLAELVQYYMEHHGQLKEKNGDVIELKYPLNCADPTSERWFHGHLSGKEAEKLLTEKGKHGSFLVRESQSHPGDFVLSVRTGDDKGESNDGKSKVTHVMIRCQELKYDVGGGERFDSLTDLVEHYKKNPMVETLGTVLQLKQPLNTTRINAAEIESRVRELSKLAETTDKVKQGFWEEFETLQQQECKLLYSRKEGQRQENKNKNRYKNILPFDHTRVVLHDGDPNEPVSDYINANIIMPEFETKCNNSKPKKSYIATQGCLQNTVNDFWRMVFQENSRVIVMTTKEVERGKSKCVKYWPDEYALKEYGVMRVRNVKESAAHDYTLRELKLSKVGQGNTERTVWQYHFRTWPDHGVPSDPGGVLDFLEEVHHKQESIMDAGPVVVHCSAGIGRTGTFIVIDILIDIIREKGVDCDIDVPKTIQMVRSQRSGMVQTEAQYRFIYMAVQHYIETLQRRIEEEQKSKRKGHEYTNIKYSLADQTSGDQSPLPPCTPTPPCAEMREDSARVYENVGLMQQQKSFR
row,SMILES,AC50
1,O=C(/C=C/c1ccc(O)cc1)CC(=O)/C=C/c1ccc(O)cc1,0.28 nM (active)
